We go through 12 compounds from PubChem BioAssay (Tox21).

Results filed as inconclusive are left out. The source made the active and inactive calls. Unless noted, calls follow the shape of the dose curve; as a rule, active = well fitted curve in the direction sought with a large enough effect in the repeat runs; inconclusive = weak or mixed curves; inactive = no such curve, though single readings can be large; an effect the other way counts as inactive or inconclusive.

Assay [1] in a line: qHTS assay to identify small molecule agonists of the peroxisome proliferator-activated receptor delta (PPARd) signaling pathway - cell viability counter screen (AID 743211). Also: nearly all actives have a fitted effect of over 55% in size. Also: potency is read from the fitted curve at half-maximal effect. The method, boiled down: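 Viability of GeneBLAzer PPARd UAS-bla HEK293H cells was assessed after 17 h compound incubation at 37C, using CellTiter-Glo reagent added after the reporter read and luminescence recorded 30 min later.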
In general terms: In qHTS, concentration-response curves come from the screen itself.

For assay [2], the target named is Peroxisome proliferator-activated receptor delta (Homo sapiens) (UniProt Q03181). Description: qHTS assay to identify small molecule agonists of the peroxisome proliferator-activated receptor delta (PPARd) signaling pathway (AID 743212; calls by dose curve;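 also: HEK293H cells with PPARd UAS beta-lactamase reporter GeneBLAzer system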). The method, boiled down:
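Beta-lactamase reporter readout: a ratiometric FRET signal from the LiveBLAzer substrate after 2 h at room temperature. Compound exposure at 37 °C in PPARδ-bla HEK293H cells driven by an upstream activator sequence.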

Assay [3] is described as follows: qHTS assay to identify small molecule antagonists of the peroxisome proliferator-activated receptor delta (PPARd) signaling pathway - cell viability counter screen (AID 743213). Also: nearly all actives have a fitted effect of over 50% in size. The method, boiled down: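 Luminescence from CellTiter-Glo, added after the bla read and incubated 30 min at room temperature, gives viability of HEK293H PPARd-bla cells exposed to compounds for 17 h at 37 C with 300 nM L165041.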

Assay [4] deals with Peroxisome proliferator-activated receptor delta (Homo sapiens) (UniProt Q03181). Description: qHTS assay to identify small molecule antagonists of the peroxisome proliferator-activated receptor delta (PPARd) signaling pathway (AID 743215; active = well fitted inhibition curve with a large enough effect in the signal ratio in the repeat runs, not every such curve was filed as active; the % refers to the signal ratio;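 also: cells stimulated with agonist L165041 at 300 nM final during compound exposure; series mostly up to about 62 µM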). An outline of the steps:
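Here, a reporter line (HEK293H, beta-lactamase under a UAS) measures PPARd signaling. Compounds are tested against agonist L165041 at 300 nM final concentration over 17 h at 37 C, with fluorescence read after substrate.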

The nature of assay [5]: qHTS assay to identify small molecule agonists of the farnesoid-X-receptor (FXR) signaling pathway - cell viability counter screen (AID 743218). Also: nearly all actives have a fitted effect of over 45% in size. The method, boiled down: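 Quantitative HTS counter screen measuring ATP-based viability via CellTiter-Glo luminescence in HEK 293T cells carrying a UAS-driven beta-lactamase reporter, after 16 h compound exposure at 37 C.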
The nature of assay [6]: qHTS assay to identify small molecule antagonists of the farnesoid-X-receptor (FXR) signaling pathway - cell viability counter screen (AID 743221; active = well fitted cell-killing curve with a large enough effect in the repeat runs, not every such curve was filed as active; also: nearly all actives have a fitted effect of over 50% in size). An outline of the steps: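 Quantitative HTS of the Tox21 10K library run in parallel with the beta-lactamase reporter read. HEK 293T cells carrying a UAS-driven bla reporter got compound and 50 uM CDCA (final) for 16 h; ATP-based luminescence followed.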

Assay [7] addresses Vitamin D3 receptor (Homo sapiens) (UniProt P11473). Description: qHTS assay to identify small molecule agonists of the vitamin D receptor (VDR) signaling pathway (AID 743222; calls by dose curve). The method, boiled down: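 Tox21 cell reporter format: VDR-bla line, 16 h compound exposure in 5% CO2 at 37C, then fluorescence intensity after 2 h with LiveBLAzer B/G FRET substrate.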
Assay [8] shares this target. Description: qHTS assay to identify small molecule antagonists of the vitamin D receptor (VDR) signaling pathway (AID 743223; active = well fitted inhibition curve with a large enough effect in the signal ratio in the repeat runs, not every such curve was filed as active; the % refers to the signal ratio). The method, boiled down: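 Fluorescence from LiveBLAzer B/G FRET substrate, read after 2 h at room temperature, reflects beta-lactamase reporter activity in VDR-bla cells treated 16 h at 37C with compounds and agonist 1alpha,25-dihydroxyvitamin D3 (3 nM final).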

Assay [9] in a line: qHTS assay to identify small molecule agonists of the vitamin D receptor (VDR) signaling pathway - cell viability counter screen (AID 743224). Also: series mostly up to about 63 µM; nearly all actives have a fitted effect of over 50% in size. The method, boiled down: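 CellTiter-Glo viability readout on VDR-bla cells, measured after 16 h of compound treatment at 37C in the same wells.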
Assay [10] in a line: qHTS assay to identify small molecule antagonists of the vitamin D receptor (VDR) signaling pathway - cell viability counter screen (AID 743225). Also: nearly all actives have a fitted effect of over 50% in size. An outline of the steps:
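Cells (VDR-UAS-bla HEK 293T) are plated, rested 4 h at 37C, dosed with compound and 3 nM final 1-alpha,25-dihydroxy vitamin D3, and incubated 16 h. Viability is taken from CellTiter-Glo luminescence in the reporter wells.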

Assay [11] can be described thus: qHTS assay to identify small molecule agonists of the endoplasmic reticulum stress response signaling pathway (AID 1159516; active = well fitted activation curve with a large enough effect in the signal ratio in the repeat runs, not every such curve was filed as active; the % refers to the signal ratio). The method, boiled down: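 Fluorescence at 460 and 530 nm (405 nm excitation) reports beta-lactamase from an ER stress response element in HeLa cells treated 5 hr at 37 C.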
Assay [12] is described as follows: qHTS assay to identify small molecule agonists of the endoplasmic reticulum stress response signaling pathway - cell viability counter screen (AID 1159517; calls by dose curve). An outline of the steps:
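ESRE-bla HeLa cells (1,500/well) were plated overnight at 37 C and exposed to compounds for 5 hr. After the 2 hr beta-lactamase substrate read, CellTiter-Glo went into the same wells, and luminescence was read after 30 min at room temperature.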

The nature of assay [13]: qHTS assay to identify small molecule antagonists of the retinoid-related orphan receptor gamma (ROR-gamma) signaling pathway - cell viability counter screen (AID 1159520). Also: nearly all actives have a fitted effect of over 50% in size. An outline of the steps: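 Cytotoxicity was read from cellular ATP (CellTiter-Glo luminescence) after 16 hr at 37 C with 1 uM doxycycline induction. The inducer was added 2 hr after compound transfer to Tet-on ROR gamma CHO cells.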

Assay [14] addresses Nuclear receptor ROR-gamma (Homo sapiens) (UniProt P51449). Description: qHTS assay to identify small molecule antagonists of the retinoid-related orphan receptor gamma (ROR-gamma) signaling pathway (AID 1159521; also: nearly all actives have a fitted effect of over 50% in size; also: potency is read from the fitted curve at half-maximal effect). An outline of the steps:
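RORγ antagonism is scored from reduced reporter luminescence in Tet-on CHO cells. Induction used 1 uM final doxycycline hyclate for 16 h at 37 C, following a 2 h compound exposure.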

Assay [15] in a line: qHTS assay to identify small molecule agonists of the AP-1 signaling pathway - cell viability counter screen (AID 1159525; calls by dose curve; also: nearly all actives have a fitted effect of over 55% in size). An outline of the steps:
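Intracellular ATP by Cell Titer Glo luminescence (30 min, RT) in the same ME-180 AP-1-bla wells after the 5 h compound exposure at 37 °C. Normalised to tetra n-octyl ammonium bromide and DMSO controls.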

Assay [16] in a line: qHTS assay to identify small molecule agonists of the AP-1 signaling pathway (AID 1159526; calls by dose curve).
In assay [17] the target is Retinoic acid receptor RXR-alpha (Homo sapiens) (UniProt P19793). Description: qHTS assay to identify small molecule agonists of the RXR signaling pathway (AID 1159527; calls by dose curve; also: nearly all actives have a fitted effect of over 35% in size). The method, boiled down:
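qHTS of the Tox21 10K library in GeneBLAzer RXR-alpha HEK 293T cells carrying a beta-lactamase reporter […]; 16 hr treatment, 9-cis retinoic acid as agonist control, FRET read-out.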

In assay [18] the target is Bile acid receptor (Homo sapiens) (UniProt Q96RI1). Description: qHTS assay to identify small molecule antagonists of the farnesoid-X-receptor (FXR) signaling pathway (AID 743217; active = well fitted inhibition curve with a large enough effect in the signal ratio in the repeat runs, not every such curve was filed as active; the % refers to the signal ratio). The method, boiled down: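 Test compounds are pin-transferred onto FXR-bla HEK 293T cells, then chenodeoxycholic acid is added at 50 uM final. After 16 h at 37 °C, LiveBLAzer B/G substrate is applied for 2 h at room temperature and fluorescence read.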

For assay [19] the target is unchanged. Description: qHTS assay to identify small molecule agonists of the farnesoid-X-receptor (FXR) signaling pathway (AID 743220; active = well fitted activation curve with a large enough effect in the signal ratio in the repeat runs, not every such curve was filed as active; the % refers to the signal ratio). The method, boiled down:
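FXR-UAS-bla HEK 293T cells carrying a UAS-driven beta-lactamase reporter were plated for 5 h at 37C/5% CO2, then exposed to DMSO-dissolved Tox21 10K compounds for 16 h at 37C. A LiveBLAzer B/G FRET substrate was loaded for 2 h at room temperature before fluorescence reading.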

Chain of Retinoic acid receptor RXR-alpha (Homo sapiens) (P19793 whole entry, looked up): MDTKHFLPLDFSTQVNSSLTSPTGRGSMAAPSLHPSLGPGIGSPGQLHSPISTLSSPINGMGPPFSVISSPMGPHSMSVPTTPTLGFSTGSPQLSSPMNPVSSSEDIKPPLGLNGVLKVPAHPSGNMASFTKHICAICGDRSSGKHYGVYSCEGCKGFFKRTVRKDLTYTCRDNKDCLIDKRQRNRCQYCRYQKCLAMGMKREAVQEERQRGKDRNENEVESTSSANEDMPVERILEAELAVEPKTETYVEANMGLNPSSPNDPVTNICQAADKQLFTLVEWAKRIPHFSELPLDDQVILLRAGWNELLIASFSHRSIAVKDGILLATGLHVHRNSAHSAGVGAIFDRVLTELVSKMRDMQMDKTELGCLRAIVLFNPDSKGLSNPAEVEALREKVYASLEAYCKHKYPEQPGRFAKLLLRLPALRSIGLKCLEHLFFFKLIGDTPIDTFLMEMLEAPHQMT
Chain of Peroxisome proliferator-activated receptor delta (Homo sapiens) (Q03181 whole entry, looked up): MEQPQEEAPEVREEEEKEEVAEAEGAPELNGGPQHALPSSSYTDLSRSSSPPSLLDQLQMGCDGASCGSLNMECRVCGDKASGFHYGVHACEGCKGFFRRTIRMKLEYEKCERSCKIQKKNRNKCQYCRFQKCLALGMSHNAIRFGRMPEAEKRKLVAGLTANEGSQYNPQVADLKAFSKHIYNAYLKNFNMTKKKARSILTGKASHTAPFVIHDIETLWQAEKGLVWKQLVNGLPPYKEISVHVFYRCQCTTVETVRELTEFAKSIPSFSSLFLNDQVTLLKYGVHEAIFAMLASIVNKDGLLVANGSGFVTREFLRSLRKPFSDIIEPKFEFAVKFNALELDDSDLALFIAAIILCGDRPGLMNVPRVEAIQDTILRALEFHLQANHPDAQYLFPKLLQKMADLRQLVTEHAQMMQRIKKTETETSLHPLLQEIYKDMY
Chain of Vitamin D3 receptor (Homo sapiens) (P11473 whole entry, looked up): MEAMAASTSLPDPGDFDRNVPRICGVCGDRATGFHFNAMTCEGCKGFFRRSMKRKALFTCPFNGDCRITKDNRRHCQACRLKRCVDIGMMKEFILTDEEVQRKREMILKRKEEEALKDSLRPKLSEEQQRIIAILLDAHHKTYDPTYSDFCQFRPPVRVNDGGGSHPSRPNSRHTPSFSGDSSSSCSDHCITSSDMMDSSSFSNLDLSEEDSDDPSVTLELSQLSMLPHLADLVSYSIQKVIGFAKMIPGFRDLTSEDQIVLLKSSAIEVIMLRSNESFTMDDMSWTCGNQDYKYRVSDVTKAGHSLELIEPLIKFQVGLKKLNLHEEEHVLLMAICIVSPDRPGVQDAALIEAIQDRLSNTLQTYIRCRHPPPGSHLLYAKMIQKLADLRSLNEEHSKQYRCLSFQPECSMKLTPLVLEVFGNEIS
Chain of Bile acid receptor (Homo sapiens) (Q96RI1 whole entry, looked up): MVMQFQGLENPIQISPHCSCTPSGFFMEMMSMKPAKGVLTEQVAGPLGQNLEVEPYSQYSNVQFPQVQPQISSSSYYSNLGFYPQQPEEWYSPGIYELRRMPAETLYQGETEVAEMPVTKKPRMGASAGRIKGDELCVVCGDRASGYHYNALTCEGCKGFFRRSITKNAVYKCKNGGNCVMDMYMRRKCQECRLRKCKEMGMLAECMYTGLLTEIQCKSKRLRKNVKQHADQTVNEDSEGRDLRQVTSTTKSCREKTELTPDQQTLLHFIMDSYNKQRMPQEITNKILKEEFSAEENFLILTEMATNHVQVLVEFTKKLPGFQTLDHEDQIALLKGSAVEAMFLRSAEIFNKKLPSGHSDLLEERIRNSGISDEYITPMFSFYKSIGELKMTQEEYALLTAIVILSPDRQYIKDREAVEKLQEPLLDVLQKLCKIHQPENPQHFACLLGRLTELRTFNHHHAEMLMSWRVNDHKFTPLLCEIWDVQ

With `CNC(=O)CSP(=S)(OC)OC`, the Potency entry in assay [1], in assay [2], in assay [3], in assay [4], in [5] and in assay [6] was “inactive” in each case. Further, the Potency result in [8], in assay [9], in [10], in [11], in [12] and in [13] was “inactive” each time. Moreover, the Potency result in assay [14], in assay [15] and in assay [17] was “inactive” each time. Further, the outcome in assay [7] and in assay [16] was inactive.
On to `COP(=O)(NC(C)=O)SC` (stereo unspecified), for which the Potency entry in assay [1], in assay [2], in assay [3], in assay [4], in assay [6] and in assay [8] was “inactive” each time. For the same compound, the Potency result in assay [9], in assay [10], in [11], in assay [12], in assay [13] and in [14] was “inactive” throughout. Further, the Potency result in [15] and in assay [17] was “inactive” throughout. In addition, the outcome in [7] and in assay [16] was inactive.
For `CC(C)(c1ccc(OCC2CO2)cc1)c1ccc(OCC2CO2)cc1` (stereo unspecified), the Potency in assay [1] is 34.7 µM (active). Besides, the Potency entry in assay [3], in assay [4], in assay [5], in assay [6], in [9] and in assay [10] was “inactive” throughout. The Potency entry in [11], in assay [12], in [13], in assay [14] and in assay [15] was “inactive” throughout. Besides, in assay [16], the call was inactive.
On to `O=P(OCCCl)(OCCCl)OCCCl`, for which the Potency entry in assay [1], in [2], in assay [3], in assay [4], in assay [18] and in assay [5] was “inactive” each time. Further, the Potency result in assay [19], in assay [6], in assay [8], in assay [9], in assay [10] and in [11] was “inactive” each time. The Potency entry in assay [12], in assay [13], in [14], in [15] and in [17] was “inactive” in each case. Further, the call in assay [7] and in assay [16] was inactive.
As to `CN(C)c1ccccc1`, the Potency entry in [1], in assay [3], in assay [18], in assay [5], in assay [19] and in assay [6] was “inactive” throughout. Besides, the Potency result in [8], in assay [9], in assay [10], in assay [11], in [12] and in assay [13] was “inactive” each time. Moreover, the Potency result in assay [15] and in assay [17] was “inactive” each time. Moreover, the compound was called inactive in assay [7] and in [16].
Take `ClC(Cl)(Cl)Br`: the Potency result in [1], in assay [2], in assay [3], in [4], in assay [18] and in assay [19] was “inactive” each time. For the same compound, the Potency result in assay [6], in [8], in [9], in assay [10], in assay [11] and in assay [12] was “inactive” throughout. The Potency entry in [13], in assay [14], in assay [15] and in assay [17] was “inactive” throughout. Besides, the call in assay [7] and in [16] was inactive.
With `COc1ccc(O)c(C(C)(C)C)c1`, the Potency entry in [1], in [3], in assay [18], in assay [5], in assay [19] and in assay [6] was “inactive” in each case. For the same compound, the Potency result in assay [8], in assay [9], in assay [10], in assay [11], in [12] and in assay [13] was “inactive” in each case. Besides, the Potency result in assay [15] and in assay [17] was “inactive” each time. Besides, the result in assay [7] and in assay [16] was inactive.
`O=NN(c1ccccc1)c1ccccc1`: the Potency result in assay [1], in assay [2], in assay [3], in [4], in [18] and in assay [19] was “inactive” throughout. Also, the Potency result in assay [6], in assay [9], in [10], in [11], in assay [12] and in assay [13] was “inactive” throughout. In addition, the Potency entry in [14], in assay [15] and in assay [17] was “inactive” each time. The compound was called inactive in [16].
As for `C[N+](C)(C)C`, the Potency entry in assay [1], in [3], in assay [5], in assay [6], in assay [8] and in assay [9] was “inactive” throughout. In addition, the Potency result in assay [10], in [11], in assay [12], in [13], in assay [14] and in [15] was “inactive” each time. Further, the Potency entry in assay [17] is “inactive”. The outcome in assay [7] and in [16] was inactive.
In the case of `Clc1cccc(Cl)c1`, the Potency entry in assay [1], in assay [2], in [3], in assay [4], in [5] and in assay [6] was “inactive” in each case. Moreover, the Potency result in [8], in assay [9], in assay [10], in assay [11], in assay [12] and in assay [13] was “inactive” throughout. Moreover, the Potency entry in [15] was “inactive”. The compound was classed as inactive in [7] and in assay [16]. In assay [14], the Potency was 30.4 µM (active).
With `NN=C(N)N`, the Potency entry in [1], in assay [3], in assay [5], in [6], in assay [9] and in assay [10] was “inactive” throughout. For the same compound, the Potency entry in assay [11], in assay [12], in assay [13], in assay [15] and in [17] was “inactive” throughout. Besides, the result in [16] was inactive.
For `CC(O)CN(CC(C)O)CC(C)O` (stereo unspecified), the Potency entry in assay [1], in assay [2], in [3], in assay [4], in assay [18] and in [5] was “inactive” each time. Also, the Potency entry in assay [19], in [6], in [9], in assay [10], in assay [11] and in [12] was “inactive” in each case. For the same compound, the Potency entry in assay [13], in assay [14], in assay [15] and in assay [17] was “inactive” each time. Further, the compound was called inactive in [16].
